Inconclusive results are not listed. The source made the active and inactive calls. Unless noted, calls follow the shape of the dose curve; as a rule, active = well fitted curve in the direction sought with a large enough effect in the repeat runs; inconclusive = weak or mixed curves; inactive = no such curve, though single readings can be large; an effect the other way counts as inactive or inconclusive.
What was measured:
[1] = qHTS RealTime-Glo MT Cell Viability Assay in HEK293 cells - 24 hour (AID 1224886); also: top concentration of the series differs between compounds; nearly all actives have a fitted effect of over 50% in size
How it was run: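 Reads taken at 0, 8, 16, 24, 32 and 40 h from the same wells. HEK293 cells (600/well) carried RealTime-Glo reagents from seeding, with compound added after a 5 h settle at 37 C.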

[2] = qHTS RealTime-Glo MT Cell Viability Assay in HEK293 cells - 8 hour (AID 1224887); also: top concentration of the series differs between compounds; nearly all actives have a fitted effect of over 50% in size
How it was run: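 Real-time viability in HEK293: signal arises when living cells convert a prosubstrate for NanoLuc in the medium, so luminescence tracks viable cell number. Compound (23 nL, DMSO) added 5 h post-seeding; kinetic reads at 0–40 h, 37 C.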

[3] = qHTS RealTime-Glo MT Cell Viability Assay in HepG2 cells - 0 hour (AID 1224889); also: nearly all actives have a fitted effect of over 50% in size
How it was run: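 HepG2 suspension premixed with RealTime-Glo reagents is plated at 600 cells per well and left 5 h at 37 C/5% CO2. Compounds in DMSO then go in, and bioluminescence reflecting viable cell number is recorded over 40 h.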

[4] = A CellTox Green Cytotoxicity Assay to monitor cytotoxicity in HepG2 cells - 8 hour (AID 1224890); also: nearly all actives have a fitted effect of over 45% in size; also: potency is read from the fitted curve at half-maximal effect
How it was run: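 Cells and non-lytic dye reagent are dispensed together (600 HepG2 cells/well) and incubated 5 h before DMSO compound transfer. Kinetic fluorescence is then recorded in the same wells during 40 h at 37 C.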

[5] = qHTS assay to identify small molecule antagonists of the estrogen receptor alpha (ER-alpha) signaling pathway using the BG1 cell line in the presence of 0.1 nM 17-beta-estradiol - cell viability counter screen (AID 1259241); also: nearly all actives have a fitted effect of over 40% in size
How it was run: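 Following 5 days in phenol red-free medium with charcoal-stripped serum, VM7Luc4E2 cells received test compounds alongside 0.1 nM 17beta-estradiol (final) at 37C for 22 hr. Live cells were then quantified via protease-substrate fluorescence.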

[6] = qHTS assay to identify small molecule antagonists of the androgen receptor (AR) signaling pathway using the MDA cell line in the presence of 0.5 nM R1881 - cell viability counter screen (AID 1259242); also: nearly all actives have a fitted effect of over 45% in size
How it was run: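 Steps: plate MDA-kb2 cells, rest 5 hr at 37C without CO2; pin in compounds in DMSO; add R1881 to 0.5 nM final; incubate 16 hr; add CellTiter-Fluor, 30 min; read fluorescence.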

[7] = molecular target: Androgen receptor (Homo sapiens) (UniProt P10275); test: qHTS assay to identify small molecule antagonists of the androgen receptor (AR) signaling pathway using the MDA cell line in the presence of 0.5 nM R1881 (AID 1259243); also: nearly all actives have a fitted effect of over 50% in size
How it was run: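 Stably transfected MDA-kb2 cells express luciferase from an MMTV promoter bearing both AR and GR response elements. Compounds plus 0.5 nM R1881 (final) were incubated 16 hr at 37C without CO2, then luminescence measured.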

[8] = molecular target: Estrogen receptor (Homo sapiens) (UniProt P03372); test: qHTS assay to identify small molecule antagonists of the estrogen receptor alpha (ER-alpha) signaling pathway using the BG1 cell line in the presence of 0.1 nM 17-beta-estradiol (AID 1259244); also: nearly all actives have a fitted effect of over 50% in size
How it was run: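 Antagonist mode: compounds in DMSO are pinned onto VM7Luc4E2 reporter cells, 0.1 nM final 17beta-estradiol is added, and after 22 h at 37C luciferase luminescence is measured with ONE-Glo.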

[9] = A CellTox Green Cytotoxicity Assay to monitor cytotoxicity in HEK293 cells - 16 hour (AID 1224888); also: nearly all actives have a fitted effect of over 35% in size; also: potency is read from the fitted curve at half-maximal effect
How it was run: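 Cells (HEK293, 600/well) and dye reagent are dispensed together. After 5 h at 37 C, 23 nL compound is pinned in. Plates stay at 37 C for 40 h with fluorescence read at 0h, 8h, 16h, 24h, 32h and 40h.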

[10] = qHTS assay to identify small molecule phospholipidosis (PLD) inducers (AID 1259344; active = well fitted curve in the direction sought with a large enough effect; an effect the other way counts as inactive or inconclusive)
How it was run: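 After 4 h attachment on collagen I, HepG2 cells were dosed with compound alongside LipidTOX Red, kept 24 h at 37 C, fixed, and imaged for lamellar phospholipid pits.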
% is scaled to controls: 0 for no effect and ±100 for the full control effect.

Estrogen receptor (Homo sapiens), sequence (P03372 whole entry, looked up): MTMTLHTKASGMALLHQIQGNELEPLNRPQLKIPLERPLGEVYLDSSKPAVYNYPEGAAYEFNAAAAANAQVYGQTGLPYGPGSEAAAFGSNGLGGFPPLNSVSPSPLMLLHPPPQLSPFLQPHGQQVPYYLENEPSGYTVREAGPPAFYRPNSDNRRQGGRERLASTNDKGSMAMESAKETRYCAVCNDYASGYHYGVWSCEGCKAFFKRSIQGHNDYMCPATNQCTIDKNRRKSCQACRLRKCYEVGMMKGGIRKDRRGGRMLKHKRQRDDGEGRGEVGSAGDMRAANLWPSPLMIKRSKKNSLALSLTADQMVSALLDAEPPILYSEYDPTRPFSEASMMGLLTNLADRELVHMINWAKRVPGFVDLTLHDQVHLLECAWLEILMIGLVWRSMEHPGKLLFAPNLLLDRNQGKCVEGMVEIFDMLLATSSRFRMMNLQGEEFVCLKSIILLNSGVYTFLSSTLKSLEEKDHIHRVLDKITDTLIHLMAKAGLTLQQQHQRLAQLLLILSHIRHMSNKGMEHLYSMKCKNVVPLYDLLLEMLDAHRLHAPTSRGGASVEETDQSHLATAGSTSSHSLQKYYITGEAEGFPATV
Androgen receptor (Homo sapiens), sequence (P10275 whole entry, looked up): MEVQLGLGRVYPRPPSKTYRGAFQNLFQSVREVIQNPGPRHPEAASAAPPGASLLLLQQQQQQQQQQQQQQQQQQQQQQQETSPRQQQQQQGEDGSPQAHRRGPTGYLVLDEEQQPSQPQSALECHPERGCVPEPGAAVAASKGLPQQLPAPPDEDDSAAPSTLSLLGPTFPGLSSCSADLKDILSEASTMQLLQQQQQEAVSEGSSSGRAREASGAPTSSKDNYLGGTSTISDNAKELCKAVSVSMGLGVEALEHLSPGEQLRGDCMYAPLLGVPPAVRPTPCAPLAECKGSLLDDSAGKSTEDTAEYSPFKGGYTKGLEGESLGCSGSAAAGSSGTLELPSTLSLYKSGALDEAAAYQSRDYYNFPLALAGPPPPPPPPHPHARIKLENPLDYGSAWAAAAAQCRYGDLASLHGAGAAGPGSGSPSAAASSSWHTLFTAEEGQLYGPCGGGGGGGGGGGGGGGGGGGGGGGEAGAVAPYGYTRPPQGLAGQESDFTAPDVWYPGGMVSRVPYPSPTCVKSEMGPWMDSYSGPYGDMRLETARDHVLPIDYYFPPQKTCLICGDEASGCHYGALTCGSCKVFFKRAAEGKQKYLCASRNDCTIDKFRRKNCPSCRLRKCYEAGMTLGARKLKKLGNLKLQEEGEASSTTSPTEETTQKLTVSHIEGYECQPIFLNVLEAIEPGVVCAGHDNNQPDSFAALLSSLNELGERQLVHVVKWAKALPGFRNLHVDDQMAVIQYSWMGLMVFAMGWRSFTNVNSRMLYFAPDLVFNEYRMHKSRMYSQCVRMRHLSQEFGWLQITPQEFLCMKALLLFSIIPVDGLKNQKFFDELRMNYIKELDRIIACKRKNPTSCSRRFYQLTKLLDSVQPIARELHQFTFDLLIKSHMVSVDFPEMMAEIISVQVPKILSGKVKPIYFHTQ

CCCCCCCCCCCCCCCCCCN(C)C
inactive: Potency [1] | Potency [2] | Potency [3] | Potency [4] | Potency [5] | Potency [6] | outcome [7] | Potency [8]

CC(C)CCO
inactive: Potency [1] | Potency [2] | Potency [9] | Potency [4] | Potency [5] | Potency [6] | Potency [8]

Nc1ccnc(=O)[nH]1
inactive: Potency [1] | Potency [2] | Potency [3] | Potency [4] | Potency [5] | Potency [6] | outcome [7] | Potency [8]

CCCCCCCCCOCC1CO1 (centres undefined)
inactive: Potency [1] | Potency [2] | Potency [3] | Potency [4] | Potency [5] | Potency [6]

C=C[C@@H](C)CCC=C(C)C
inactive: Potency [1] | Potency [2] | Potency [3] | Potency [4] | Potency [5] | Potency [6]

CCCCC(=O)N(C)C
inactive: Potency [1] | Potency [2] | Potency [9] | Potency [4] | Potency [5] | Potency [6] | Potency [8]

CC(=O)OCCCc1ccccc1
inactive: Potency [1] | Potency [2] | Potency [3] | Potency [4] | Potency [5] | Potency [6]

CC(=O)OCC(=O)[C@@]1(O)[C@H](OC(C)=O)C[C@H]2[C@@H]3CCC4=CC(=O)C=C[C@]4(C)[C@@]3(F)[C@@H](O)C[C@@]21C
inactive: Potency [1] | Potency [2] | Potency [9] | Potency [4] | Potency [5] | Potency [6] | Potency [8] | outcome [10]

O=C(/C=C/c1ccccc1)NCCO
inactive: Potency [1] | Potency [2] | Potency [5] | Potency [6] | Potency [8] | outcome [10]
active: Potency [9] 8.49 µM | Potency [4] 10.7 µM

CCCCCCCCCCCCC
inactive: Potency [1] | Potency [2] | Potency [9] | Potency [4] | Potency [5] | Potency [6] | Potency [8]

BrC/C=C/CBr
inactive: activity change, negative = cytotoxicity [1] 0.605% [at 15.8 µM] | activity change, negative = cytotoxicity [2] -6.32% [at 15.8 µM] | activity change, negative = cytotoxicity [3] 4.43% [at 15.8 µM] | cytotoxicity increase [4] -2.29% [at 15.8 µM] | activity change, negative = cytotoxicity [5] 5.53% [at 19 µM] | viability change, negative = cytotoxic [6] 0.0069% [at 19 µM]

CCC(C)(C)C1CCC(=O)CC1
inactive: Potency [1] | Potency [2] | Potency [9] | Potency [5] | Potency [6] | outcome [7] | Potency [8]

NC(=O)NC(=O)Cc1ccccc1
inactive: Potency [1] | Potency [2] | Potency [9] | Potency [4] | Potency [5] | Potency [6] | Potency [8] | outcome [10]

CCCCC(CC)C(=O)OC(C)C (centres undefined)
inactive: Potency [1] | Potency [2] | Potency [9] | Potency [5] | Potency [6]

Nc1c(NC/C=C\COc2cc(CN3CCCCC3)ccn2)c(=O)c1=O
inactive: activity change, negative = cytotoxicity [1] 3.04% [at 15.8 µM] | activity change, negative = cytotoxicity [2] 1.9% [at 15.8 µM] | activity change, negative = cytotoxicity [3] 8.54% [at 15.8 µM] | cytotoxicity increase [4] -13.1% [at 15.8 µM] | activity change, negative = cytotoxicity [5] -19.8% [at 19 µM] | viability change, negative = cytotoxic [6] -4.94% [at 19 µM] | outcome [10]

COc1ccc(NS(=O)(=O)c2ccc(N)cc2)nn1
inactive: Potency [1] | Potency [2] | Potency [3] | Potency [4] | Potency [5] | Potency [6] | Potency [8] | outcome [10]

C1=C\CC/C=C\CC/1
inactive: Potency [1] | Potency [2] | Potency [3] | Potency [5] | Potency [6] | Potency [8]

CC1=NN(c2ccc(S(=O)(=O)O)cc2)C(=O)C1N=Nc1ccccc1 (centres undefined)
inactive: Potency [2] | Potency [9] | Potency [5] | Potency [8]

C=CCOCC(CO)(COCC=C)COCC=C
inactive: Potency [1] | Potency [2] | Potency [3] | Potency [4] | Potency [5] | Potency [6] | Potency [8]

Reference: PubChem BioAssay (Tox21)
